From PubChem BioAssay AID1159580 (chemical genetic matrix, 2015)
The campaign covered roughly 5,500 compounds. About 2,000 (36%) were called active. Inconclusive results (about 18%) are left out. No stated cut-off is given here; in the data, active means normalized growth mostly below about 0.91 (no sharp cut-off); inconclusive means no clear call, values can overlap the other calls; inactive means mostly above about 0.92. The list shows a part of the results.

Assay: chemical genetic growth profiling, strain panel (AID 1159580);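 further: tested at 20 µM; growth read once vehicle control cultures reached saturation at 30 °C; 1 = growth at the plate median or of vehicle wells; lower values mean less growth of the strain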
Details: growth OD
[1] = S. cerevisiae deletion strains, locus YDL101C, strain DUN1, hits give low values
[2] = S. cerevisiae deletion strains, locus YHR030C, strain SLT2, hits give low values
[3] = S. cerevisiae deletion strains, locus YAL013W, strain DEP1, hits give low values
[4] = S. cerevisiae deletion strains, locus YBR229C, strain ROT2, hits give low values
[5] = S. cerevisiae deletion strains, locus YDR150W, strain NUM1, hits give low values
[6] = S. cerevisiae deletion strains, locus YEL061C, strain CIN8, hits give low values
[7] = S. cerevisiae deletion strains, locus YGR078C, strain PAC10, hits give low values
[8] = S. cerevisiae deletion strains, locus YHR087W, strain rtc3, hits give low values
[9] = S. cerevisiae deletion strains, locus YJR043C, strain POL32, hits give low values
[10] = S. cerevisiae deletion strains, locus YJR075W, strain HOC1, hits give low values
[11] = S. cerevisiae deletion strains, locus YLR039C, strain RIC1, hits give low values
[12] = S. cerevisiae deletion strains, locus YLR058C, strain SHM2 (second series), hits give low values
[13] = S. cerevisiae deletion strains, locus YLR085C, strain ARP6, hits give low values
[14] = S. cerevisiae deletion strains, locus YLR262C, strain YPT6, hits give low values
[15] = S. cerevisiae deletion strains, locus YML094W, strain GIM5, hits give low values
[16] = S. cerevisiae deletion strains, locus YMR219W, strain ESC1, hits give low values
[17] = S. cerevisiae deletion strains, locus YMR263W, strain SAP30, hits give low values
[18] = S. cerevisiae deletion strains, locus YNL153C, strain GIM3, hits give low values
[19] = S. cerevisiae deletion strains, locus YNL298W, strain CLA4 (second series), hits give low values
[20] = S. cerevisiae deletion strains, locus YNL322C, strain KRE1, hits give low values
[21] = S. cerevisiae deletion strains, locus YNR030W, strain Alg12, hits give low values
[22] = S. cerevisiae deletion strains, locus YPL055C, strain LGE1, hits give low values
[23] = S. cerevisiae deletion strains, locus YPL241C, strain CIN2, hits give low values
[24] = S. cerevisiae deletion strains, locus YPR135W, strain CTF4, hits give low values
[25] = S. cerevisiae strains, strain wild type, hits give low values
[26] = S. cerevisiae deletion strains, locus YMR307W, strain GAS1, hits give low values

Measured: normalized growth

CC(C)(C)C1=C(C#N)C(c2c(Cl)cccc2Cl)C(C#N)=C(N)O1 (stereo not given)
inactive: S. cerevisiae deletion strains, locus YAR019C, strain CDC15, hits give low values 0.987 | S. cerevisiae deletion strains, locus YBL105C, strain PKC1, hits give low values 0.99 | S. cerevisiae deletion strains, locus YBR135W, strain CKS1, hits give low values 0.992 | S. cerevisiae deletion strains, locus YBR136W, strain MEC1, hits give low values 0.989 | S. cerevisiae deletion strains, locus YBR160W, strain CDC28, hits give low values 0.996 | S. cerevisiae deletion strains, locus YDL017W, strain CDC7, hits give low values 0.99 | S. cerevisiae deletion strains, locus YDL028C, strain MPS1, hits give low values 0.997 | [1] 0.979 | S. cerevisiae deletion strains, locus YDL108W, strain KIN28, hits give low values 0.992 | S. cerevisiae deletion strains, locus YDL132W, strain cdc53, hits give low values 0.978 | S. cerevisiae deletion strains, locus YDL214C, strain PRR2, hits give low values 0.987 | S. cerevisiae deletion strains, locus YDR052C, strain DBF4, hits give low values 0.997 | S. cerevisiae deletion strains, locus YDR054C, strain cdc34, hits give low values 0.976 | S. cerevisiae deletion strains, locus YDR226W, strain ADK1, hits give low values 0.979 | S. cerevisiae deletion strains, locus YDR477W, strain SNF1, hits give low values 0.995 | S. cerevisiae deletion strains, locus YER123W, strain YCK3, hits give low values 0.996 | S. cerevisiae deletion strains, locus YER133W, strain GLC7, hits give low values 0.984 | S. cerevisiae deletion strains, locus YFL009W, strain cdc4, hits give low values 0.98 | S. cerevisiae deletion strains, locus YFL029C, strain CAK1, hits give low values 0.983 | S. cerevisiae deletion strains, locus YFR003C, strain YPI1, hits give low values 0.992 | S. cerevisiae deletion strains, locus YFR019W, strain FAB1, hits give low values 1 | S. cerevisiae deletion strains, locus YFR028C, strain CDC14, hits give low values 0.978 | S. cerevisiae deletion strains, locus YGR040W, strain KSS1, hits give low values 0.991 | S. cerevisiae deletion strains, locus YGR052W, strain FMP48, hits give low values 1.01 | S. cerevisiae deletion strains, locus YGR092W, strain DBF2, hits give low values 0.98 | [2] 0.983 | S. cerevisiae deletion strains, locus YHR079C, strain IRE1, hits give low values 0.891 | S. cerevisiae deletion strains, locus YHR082C, strain KSP1, hits give low values 1.09 | S. cerevisiae deletion strains, locus YHR205W, strain SCH9, hits give low values 0.913 | S. cerevisiae deletion strains, locus YIL147C, strain SLN1, hits give low values 0.993 | S. cerevisiae deletion strains, locus YJL095W, strain BCK1, hits give low values 0.894 | S. cerevisiae deletion strains, locus YJL128C, strain PBS2, hits give low values 0.925 | S. cerevisiae deletion strains, locus YJL157C, strain FAR1, hits give low values 1.01 | S. cerevisiae deletion strains, locus YJR016C, strain ILV3, hits give low values 0.984 | S. cerevisiae deletion strains, locus YJR066W, strain TOR1 (second series), hits give low values 0.983 | S. cerevisiae deletion strains, locus YJR066W, strain TOR1, hits give low values 1.1 | S. cerevisiae deletion strains, locus YKL048C, strain ELM1, hits give low values 0.922 | S. cerevisiae deletion strains, locus YKL067W, strain YNK1, hits give low values 0.988 | S. cerevisiae deletion strains, locus YKL101W, strain HSL1, hits give low values 0.961 | S. cerevisiae deletion strains, locus YKL193C, strain SDS22, hits give low values 0.989 | S. cerevisiae deletion strains, locus YKL203C, strain TOR2, hits give low values 1.07 | S. cerevisiae deletion strains, locus YLR113W, strain HOG1, hits give low values 0.885 | S. cerevisiae deletion strains, locus YLR133W, strain CKI1, hits give low values 1.02 | S. cerevisiae deletion strains, locus YLR403W, strain SFP1, hits give low values 0.944 | S. cerevisiae deletion strains, locus YML070W, strain DAK1, hits give low values 0.992 | S. cerevisiae deletion strains, locus YMR001C, strain CDC5, hits give low values 0.995 | S. cerevisiae deletion strains, locus YMR205C, strain PFK2 (second series), hits give low values 0.993 | S. cerevisiae deletion strains, locus YMR277W, strain FCP1, hits give low values 0.997 | S. cerevisiae deletion strains, locus YNL006W, strain LST8, hits give low values 0.975 | S. cerevisiae deletion strains, locus YNL020C, strain ARK1, hits give low values 1 | S. cerevisiae deletion strains, locus YNL161W, strain CBK1, hits give low values 0.982 | S. cerevisiae deletion strains, locus YNL183C, strain NPR1, hits give low values 1.06 | S. cerevisiae deletion strains, locus YNL207W, strain RIO2, hits give low values 0.986 | S. cerevisiae deletion strains, locus YNL222W, strain SSU72, hits give low values 0.989 | S. cerevisiae deletion strains, locus YNL307C, strain MCK1 (second series), hits give low values 1 | S. cerevisiae deletion strains, locus YOL078W, strain AVO1, hits give low values 0.994 | S. cerevisiae deletion strains, locus YOL136C, strain PFK27, hits give low values 1 | S. cerevisiae deletion strains, locus YOR061W, strain CKA2, hits give low values 1.01 | S. cerevisiae deletion strains, locus YOR119C, strain RIO1, hits give low values 1.04 | S. cerevisiae deletion strains, locus YOR231W, strain MKK1, hits give low values 1.02 | S. cerevisiae deletion strains, locus YOR329C, strain SCD5, hits give low values 0.993 | S. cerevisiae deletion strains, locus YPL031C, strain PHO85, hits give low values 0.992 | S. cerevisiae deletion strains, locus YPL153C, strain RAD53, hits give low values 1 | S. cerevisiae deletion strains, locus YPL204W, strain HRR25, hits give low values 1 | S. cerevisiae deletion strains, locus YPL209C, strain IPL1, hits give low values 0.993 | S. cerevisiae deletion strains, locus YPL256C, strain CLN2, hits give low values 0.94 | S. cerevisiae deletion strains, locus YPR025C, strain CCL1, hits give low values 0.992 | S. cerevisiae deletion strains, locus YPR106W, strain ISR1, hits give low values 0.981 | S. cerevisiae deletion strains, locus YPR111W, strain DBF20, hits give low values 0.966 | S. cerevisiae deletion strains, strain NNK1, hits give low values 0.963 | S. cerevisiae deletion strains, strain TSCII, hits give low values 0.991

O=C1NC2(CCN(Cc3ccccc3)CC2)Oc2ccccc21
inactive: [3] 0.999 | [4] 0.993 | [1] 0.949 | [5] 0.993 | [6] 1.02 | [7] 0.98 | S. cerevisiae deletion strains, locus YGR229C, strain SMI1, hits give low values 0.995 | [2] 1.04 | [8] 0.968 | [9] 1 | [10] 0.985 | S. cerevisiae deletion strains, locus YKL190W, strain CNB1, hits give low values 0.988 | [11] 0.984 | [12] 0.972 | [13] 1.14 | [14] 0.992 | [15] 1 | [16] 0.995 | [17] 1.03 | [18] 0.997 | [19] 0.955 | [20] 0.997 | [21] 0.975 | S. cerevisiae deletion strains, locus YOL006C, strain TOP1, hits give low values 0.918 | [22] 0.997 | [23] 1.1 | [24] 0.834 | [25] 0.983

CC(C)(C)NC(=S)NC1CCN(Cc2ccccc2)CC1
inactive: [3] 1.06 | [4] 0.997 | S. cerevisiae deletion strains, locus YCL061C, strain MRC1, hits give low values 1.03 | [1] 1.01 | S. cerevisiae deletion strains, locus YDL134C, strain PPH21, hits give low values 0.994 | [5] 0.969 | [6] 1.02 | [7] 1.01 | [2] 1.06 | [8] 0.986 | [9] 0.995 | [10] 0.994 | [11] 0.994 | [12] 0.983 | [13] 1.03 | [14] 0.985 | [15] 1.02 | [16] 1.01 | [17] 0.992 | [26] 0.987 | [18] 1.01 | [19] 1.01 | [20] 0.995 | [21] 1.03 | [22] 0.986 | [23] 1 | [24] 1.16 | [25] 0.981

c1ccc(CN2CCC3(CCCc4ccccc43)CC2)cc1
inactive: S. cerevisiae deletion strains, locus YAL040C, strain CLN3, hits give low values 1.02 | S. cerevisiae deletion strains, locus YER002W, strain NOP16, hits give low values 0.975 | [7] 0.976 | [26] 1 | [18] 0.817 | S. cerevisiae deletion strains, locus YNL175C, strain NOP13, hits give low values 0.993 | S. cerevisiae deletion strains, locus YNL197C, strain WHI3, hits give low values 0.983 | S. cerevisiae deletion strains, locus YNL224C, strain SQS1, hits give low values 1.01 | S. cerevisiae deletion strains, locus YOR083W, strain WHI5 (second series), hits give low values 0.874 | [23] 0.955
active: S. cerevisiae deletion strains, locus YCL061C, strain MRC1 (second series), hits give low values 0.938 | S. cerevisiae deletion strains, locus YDR363W, strain ESC2, hits give low values 0.805 | [22] 0.854
